# Laboratory results published in PubChem BioAssay.
# Calls of active or inactive are those of the source. Unless noted, how the calls were made is not given here.
# Key:
# [1] = HepG2 liver cancer cell viability effects, profiling panel, resazurin fluorescence, 24 h, PK04 Diversity Set (AID 1172); settings: higher = more signal; further: test concentration not given here
# [2] = basal S. cerevisiae growth modulation, no modifier, primary screen, OD600, strain BY4716, 24 h, basal condition (AID 1173); settings: OD600, 24 h, higher = more signal, called active from +8 up or from −8 down
# [3] = MM1S myeloma cell viability, profiling panel, resazurin fluorescence, basal, 24 h, PK04 Diversity Set (AID 1174); settings: higher = more signal, called active from +8 up or from −8 down;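 further: MM1S multiple myeloma cell line; test concentration not given here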
# [4] = target: Dihydroorotate dehydrogenase (quinone), mitochondrial (Plasmodium falciparum (isolate 3D7)) (UniProt Q08210); test: PfDHODH enzyme inhibitors, primary screen, biochemical, C-terminal His tag, absorbance 600 nm (AID 1175); settings: DCIP absorbance 600 nm, higher = more signal, called active from +8 up or from −8 down;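 further: recombinant parasite enzyme with a five histidine tag at its C terminus; test concentration not given here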
# [5] = P. aeruginosa biofilm formation inhibitors, primary screen, strain PAO1, LB-PBS medium, absorbance 600 nm (AID 1176); further: test concentration not given here; settings: P. aeruginosa PAO1 growth/biofilm, A600, 12 h; higher = more signal
# [6] = S. cerevisiae RM11-1a growth modifiers, primary screen, strain RM11-1a, OD600, basal, 24 h (AID 1177); settings: OD600, 24 h, higher = more signal, called active from +8 up or from −8 down;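 further: cultures grown under basal conditions with no added stressor; test concentration not given here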
# [7] = E. coli acrAB mutant growth effects, primary screen, E. coli filamentation inducers, strain DRC39, OD650, 24 h (AID 1178); settings: higher = more signal, called active from +8 up or from −8 down;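 further: growth measured as culture turbidity by optical density at 650 nm; test concentration not given here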
# [8] = E. coli acrAB mutant growth effects, primary screen, E. coli filamentation inducers, strain DRC39, OD650, 48 h (AID 1179);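 further: screen aims at cell division blockers that make cells filament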; settings: E. coli DRC39 delta-acrAB growth, higher = more signal, called active from +8 up or from −8 down
# [9] = RPMI8226 myeloma cell viability, profiling panel, resazurin fluorescence, basal, 24 h, PK04 Diversity Set (AID 1180); settings: higher = more signal;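 further: RPMI8826 multiple myeloma cell line at 5000 cells per well; test concentration not given here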
# [10] = target: E3 ubiquitin-protein ligase XIAP (Homo sapiens) (UniProt P98170); test: XIAP binders, primary screen, biophysical, small-molecule microarray, fluorescence 635 nm (AID 1181); settings: small-molecule microarray binding, higher = more signal;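 further: score merges 667 nm emission and signal to noise over triplicate slides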
# Chain of E3 ubiquitin-protein ligase XIAP (Homo sapiens) (P98170 whole entry, looked up): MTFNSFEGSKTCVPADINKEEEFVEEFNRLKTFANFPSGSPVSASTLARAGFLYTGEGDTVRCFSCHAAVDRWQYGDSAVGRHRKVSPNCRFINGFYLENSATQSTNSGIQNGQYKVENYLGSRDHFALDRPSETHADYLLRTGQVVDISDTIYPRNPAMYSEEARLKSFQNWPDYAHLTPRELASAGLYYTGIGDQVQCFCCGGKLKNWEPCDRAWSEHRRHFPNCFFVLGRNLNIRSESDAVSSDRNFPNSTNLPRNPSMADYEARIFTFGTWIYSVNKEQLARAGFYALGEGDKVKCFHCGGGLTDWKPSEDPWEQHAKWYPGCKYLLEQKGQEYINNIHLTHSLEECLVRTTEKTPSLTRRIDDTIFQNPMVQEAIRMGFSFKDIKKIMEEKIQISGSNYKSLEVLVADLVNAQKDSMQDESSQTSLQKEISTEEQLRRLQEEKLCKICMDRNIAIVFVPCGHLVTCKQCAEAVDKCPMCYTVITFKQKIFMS
# Chain of Dihydroorotate dehydrogenase (quinone), mitochondrial (Plasmodium falciparum (isolate 3D7)) (Q08210 whole entry, looked up): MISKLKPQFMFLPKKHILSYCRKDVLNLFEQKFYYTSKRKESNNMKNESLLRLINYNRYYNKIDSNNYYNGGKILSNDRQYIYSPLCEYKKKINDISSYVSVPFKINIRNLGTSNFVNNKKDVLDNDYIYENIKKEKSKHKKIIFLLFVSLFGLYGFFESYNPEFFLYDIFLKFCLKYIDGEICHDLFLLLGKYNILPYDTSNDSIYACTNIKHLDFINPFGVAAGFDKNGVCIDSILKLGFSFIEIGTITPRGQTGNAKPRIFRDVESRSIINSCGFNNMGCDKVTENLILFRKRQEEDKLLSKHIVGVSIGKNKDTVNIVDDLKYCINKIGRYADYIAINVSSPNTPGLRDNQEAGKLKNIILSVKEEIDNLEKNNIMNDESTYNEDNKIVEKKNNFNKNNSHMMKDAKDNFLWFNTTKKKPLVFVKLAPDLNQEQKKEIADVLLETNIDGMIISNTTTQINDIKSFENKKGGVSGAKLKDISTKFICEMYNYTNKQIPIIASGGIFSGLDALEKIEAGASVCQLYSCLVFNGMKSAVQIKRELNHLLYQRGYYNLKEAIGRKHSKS
Structure (SMILES),z-score [1],z-score [2],z-score [3],composite z-score [4],z-score [5],z-score [6],z-score [7],z-score [8],z-score [9],composite z-score [10]
CCOC(=O)C[C@H]1[C@H](OC(=O)c2ccc(-c3ccccc3)cc2)[C@@H](NC(=O)C2CCCCC2)c2cc(OCCCO)ccc2N1C(=O)Cc1ccc(OC)cc1,-0.0995,0.857 (inactive),-0.456 (inactive),-0.175 (inactive),0.55 (inactive),-0.442 (inactive),0.0009 (inactive),0.0016 (inactive),-0.131,-0.144
C[C@]12C(=O)N(CCO)[C@@H]3C(=O)N(c4ccc(Cl)cc4)CC=CC31O[C@@H]1/C=C\CCCOC(=O)C12 (stereo not given in full),-0.561,0.13 (inactive),-0.562 (inactive),-0.141 (inactive),-0.481 (inactive),0.556 (inactive),-1.18 (inactive),-1.25 (inactive),-0.184,-0.0746
COc1ccc([Si](C)(C)[C@H]2[C@H](CCO)O[C@@]3(C(=O)N(Cc4ccccc4)c4ccc(NC(=O)[C@H](C)O)cc43)[C@@H]2C)cc1,-4.02,0.478 (inactive),-7.25 (inactive),1.18 (inactive),1.7 (inactive),4.58 (inactive),1.23 (inactive),0.723 (inactive),-5.45,0.0153
Cc1ccc(S(=O)(=O)N2[C@@H](c3ccccc3)C(C(=O)O)=C[C@H]2C(C)(C)C)cc1,-0.809,-0.535 (inactive),-0.912 (inactive),0.0392 (inactive),0.257 (inactive),-1.13 (inactive),-0.773 (inactive),-0.0408 (inactive),-2.03,-0.18
C=C(C(=O)CC[C@H](OC(=O)c1ccccc1-c1ccccc1C(=O)O)c1ccc(OCCO)cc1)C(C)C,0.0716,-1.02 (inactive),-0.22 (inactive),-0.311 (inactive),0.509 (inactive),-0.711 (inactive),-0.0716 (inactive),-0.698 (inactive),0,0.125
COCCOC(=O)N1C(=O)[C@@]2(c3cc(C#CCNC(N)=O)ccc31)[C@H](c1ccccc1OCCO)N1[C@H](c3ccccc3)[C@H](c3ccccc3)OC(=O)[C@H]1[C@@H]2C(=O)N1CCCCCCC1,0.875,1 (inactive),0.723 (inactive),-0.321 (inactive),2.91 (inactive),1.09 (inactive),-0.256 (inactive),-0.276 (inactive),-0.55,-0.0143
CC(C)C[C@H]1NC(=O)CNC(=O)[C@@]23C(=O)N[C@@H](Cc4ccccc4)C2[C@H](C)[C@@]2(C)O[C@H]2C3/C=C/C/C=C\CNC1=O (stereo not given in full),-0.657,-0.572 (inactive),0.105 (inactive),-0.341 (inactive),1.11 (inactive),0.0636 (inactive),-0.288 (inactive),-0.141 (inactive),0.293,-0.122
CCCCC(=C=CC[C@H](O)c1ccccc1OCCO)CCO,-0.259,-1.3 (inactive),0.189 (inactive),-0.228 (inactive),0.755 (inactive),0.493 (inactive),-0.295 (inactive),-0.224 (inactive),-0.0336,-0.223
CN1C(=O)C2C=CC(C(O)c3cccs3)N(N(c3ccccc3)c3ccccc3)C2C1=O (stereo not given),-0.428,0.754 (inactive),-1.13 (inactive),0.656 (inactive),0.419 (inactive),0.567 (inactive),-0.483 (inactive),0.0156 (inactive),-0.985,0.462
C=C(C(=O)CC[C@@H](OC(=O)c1ccccc1-c1ccccc1C(=O)O)c1cccc(OCCO)c1)C(C)C,0.821,-1.96 (inactive),1 (inactive),-1.26 (inactive),0.661 (inactive),-0.364 (inactive),0.546 (inactive),0.332 (inactive),1.82,0.112
CC1CC/C=C\[C@H]2OC34C=CCN(CCN5CCOCC5)C(=O)[C@H]3N(C(CO)C(C)C)C(=O)[C@@H]4C2C(=O)O1 (stereo not given in full),-0.137,0.183 (inactive),-0.885 (inactive),-3.11 (inactive),-0.869 (inactive),-0.459 (inactive),0.332 (inactive),0.365 (inactive),-0.465,-0.0172
Cc1ccc(S[C@]2(C(=O)NCc3ccccc3)CC(=O)N(Cc3ccccc3C(F)(F)F)[C@@H]2c2ccc(CO)cc2I)cc1,0.213,-5.1 (inactive),-2.36 (inactive),-1.44 (inactive),-0.239 (inactive),-1.54 (inactive),0.506 (inactive),-0.0277 (inactive),-1.28,-0.135
COC(=O)[C@@]1(Cc2ccc(F)cc2)[C@H]2c3cc(C(=O)N(C)C)n(CCF)c3C[C@H]2CN1C(=O)c1ccccc1,0.0085,0.0276 (inactive),-0.182 (inactive),-0.54 (inactive),0.7 (inactive),-0.5 (inactive),0.783 (inactive),0.459 (inactive),0.034,0.179
CC(C)c1ccc(NN2C(C(O)C(C)c3ccccc3)C=CC3C(=O)N(c4ccccc4)C(=O)C32)cc1 (stereo not given),-1.72,0.0145 (inactive),-1.23 (inactive),-0.259 (inactive),1.22 (inactive),0.208 (inactive),-0.828 (inactive),-0.764 (inactive),-1.2,0.155
C=CC[C@H](O)c1ccc(O)c2ccccc12,-0.129,-15.1 (active),-1.42 (inactive),-1.86 (inactive),0.614 (inactive),0.891 (inactive),0.682 (inactive),0.419 (inactive),-1.05,-0.113
O=C1NC(=O)C2C1C=CC(C(O)C(c1ccccc1)c1ccccc1)N2Nc1ccccn1 (stereo not given),-0.187,-0.639 (inactive),-0.408 (inactive),1.72 (inactive),0.916 (inactive),0.419 (inactive),-0.156 (inactive),-0.284 (inactive),0.261,0.417
CO[C@H]1O[C@H](CO)[C@@H](OC(=O)Nc2cccc(F)c2)[C@H](OC(=O)Nc2ccc3c(c2)OCO3)[C@@H]1OC(=O)Nc1ccc2c(c1)OCO2,-0.705,1.38 (inactive),-1 (inactive),0.368 (inactive),0.661 (inactive),1.82 (inactive),1.04 (inactive),0.761 (inactive),-0.931,0.0526
C=CCN1C(=O)[C@]2(O[C@H](CCO)[C@@H]([Si](C)(C)c3ccc(OC)cc3)[C@@H]2C)c2cc(N3C(=O)c4ccccc4Oc4ccccc43)ccc21,-5.91,0.84 (inactive),-8.74 (active),1.11 (inactive),0.106 (inactive),4.06 (inactive),0.229 (inactive),-0.757 (inactive),-6.28,-0.138
COC(=O)[C@@]1(Cc2ccc(F)cc2)[C@H]2c3cc(C(=O)N4CCCC4)n(Cc4ccc(C(F)(F)F)nc4)c3C[C@H]2CN1C(=O)c1ccccc1,-0.213,1.12 (inactive),-1.23 (inactive),-0.456 (inactive),-0.691 (inactive),1.09 (inactive),-0.83 (inactive),0.0871 (inactive),-1.11,0.153
COc1ccc(C(O)C2C=CC3C(=O)N(c4ccccc4)C(=O)C3N2Nc2ccccc2F)c2ccccc12 (stereo not given),-1.83,-1.71 (inactive),-0.042 (inactive),-0.588 (inactive),1.15 (inactive),-0.0824 (inactive),-0.203 (inactive),-0.617 (inactive),0.0565,0.253
[N-]=[N+]=NCc1ccccc1[C@H]1OC(c2ccc(OCCCO)cc2)=N[C@@]1(Cc1ccccc1N=[N+]=[N-])C(=O)N1CCOCC1,-0.317,-0.783 (inactive),-2.46 (inactive),1.03 (inactive),0.438 (inactive),1.43 (inactive),-0.33 (inactive),-0.799 (inactive),-2.58,0.122
C=CCN1C(=O)[C@@]2(O[C@@H](CCO)[C@H]([Si](C)(C)c3ccc(OC)cc3)[C@H]2C)c2cc(N3CCCCC3=O)ccc21,-2.74,0.208 (inactive),-4.57 (inactive),-1.11 (inactive),0.568 (inactive),2.45 (inactive),1.16 (inactive),0.777 (inactive),-5.44,0.271
CC(C)c1ccc(NN2C(C(O)C3=C[C@H]4C[C@@H](C3)C4(C)C)C=CC3C(=O)N(c4ccccc4)C(=O)C32)cc1 (stereo not given in full),-1.11,-1.8 (inactive),0.32 (inactive),0.0752 (inactive),0.863 (inactive),0.786 (inactive),-0.326 (inactive),-0.629 (inactive),0.319,0.339
